Source: PubChem (several laboratories)
Anthrax LF prot = Bacillus anthracis LF protease inhibitors, primary screen, biochemical, multiplex microsphere, MLPCN library; Lethal factor (Bacillus anthracis), P15917; multiplex microsphere protease cleavage assay; inhibition, % at 10 µM; 360,000 tested, 0.12% active; AID 588501, 2011; note: plate controls were buffer without enzyme for full effect and enzyme alone for no effect
BJeLR viability = MLPCN primary cell-based screen for lethality selective to Ras in HRASV12 cells. BJeLR (HRASV12) viability, CellTiter-Glo ATP luminescence, 48 h. inhibition, % (no concentration beside the values). 300,000 tested, 0.17% active. AID 1554, 2009; in the data active = inhibition above about 50%; inconclusive = no clear call, values can overlap the other calls
3CLpro inhibitor = SARS-CoV 3CLpro protease inhibitors, primary screen, biochemical, quenched FRET. 290,000 tested, 0.14% active. recombinant SARS-CoV 3CLpro, quenched FRET peptide cleavage. AID 1706, 2009. inhibition, % at 6 µM. Replicase polyprotein 1ab (Severe acute respiratory syndrome coronavirus), P0C6X7; in the data active = inhibition above about 12%
Autofluor counter = flagged as autofluorescent in microsphere protease counterscreen. compound autofluorescence counterscreen, microsphere flow cytometry; stronger effect = higher value. 360,000 tested, 3.1% active. AID 624483. fluorescence intensity (no concentration beside the values); in the data active = fluorescence intensity above about 16000; inconclusive = no clear call, values can overlap the other calls
BoNT A protease = BoNT/A light chain protease inhibitors, primary screen, biochemical, flow cytometry, MLPCN library; 360,000 tested, 0.17% active; multiplex microsphere protease substrate cleavage; Botulinum neurotoxin type A light chain protease (Clostridium botulinum A str. ATCC 3502); inhibition, % at 10 µM; note: plate controls were buffer without enzyme for full effect and enzyme alone for no effect
BoNT-F LC inh = BoNT/F light chain protease inhibitors, primary screen, biochemical, flow cytometry, MLPCN library. Botulinum neurotoxin type F light chain protease (Clostridium botulinum). Multiplex microsphere protease cleavage assay. inhibition, % at 10 µM. 360,000 tested, 0.22% active. AID 588497, 2011; in the data active = inhibition above about 35%, passing the limit was not always enough; inconclusive = no clear call, values can overlap the other calls; note: plate controls were buffer without enzyme for full effect and enzyme alone for no effect
* hit, by the source's call; ? = inconclusive; . = no result given. Shown are actives, neighbours in structure and some others; about 3.6% of the full set was active somewhere. Cut-off read from the data, not from the text of the source, unless noted: active = inhibition above about 30%; inconclusive = no clear call, values can overlap the other calls; inactive = below that.

SMILES	Anthrax LF prot	BJeLR viability	3CLpro inhibitor	Autofluor counter	BoNT A protease	BoNT-F LC inh
CCO[C@H]1OC(C(=O)NCc2ccccc2)=C[C@@H](C(C)(C)C)[C@@H]1CCCO	-1	-6	.	4147	0	1
COc1ccc(-c2nc(SC(CC(=O)NCCN3CCOCC3)c3cccs3)n[nH]2)cc1 (configuration not stated)	-6	-1	2	3313	0	-3
COc1cc(/C=C/C(C)=NNc2ccccc2)ccc1O	-6	.	.	3048	-1	-5
NC(=O)c1ccccc1NC(=O)Nc1cccc(Cl)c1	1	7	6	20064*	-1	-6
CCOc1ccccc1NC(=O)COc1cccc(-n2cnnn2)c1	-2	-14	-3	23672*	-2	-4
CC(O)(CS(=O)(=O)Cc1ccccc1)C(=O)Nc1cccc(C(F)(F)F)c1 (configuration not stated)	0	0	0	20560*	1	1
COCCCn1c(SCC(=O)N2CCCC(C)C2)nnc1-c1ccco1 (configuration not stated)	2	-5	1	21046*	-3	1
CCCCn1c(N)c(Sc2ccccc2)c(=O)[nH]c1=O	-6	.	5	25818*	-8	-10
CN(C)c1ccc(/C=C/C=C/c2sc3ccccc3[n+]2C)cc1	.	59*	-1	.	.	.
CCNc1c2c3c(cccc3n(C)c1=O)C(=O)c1ccccc1-2	.	0	-40	.	.	.
COc1cc2c(cc1OC)-c1cc(NC3CCCC3)nc(=O)n1CC2	-4	4	-5	22438*	?	1
CN(c1ccc(OCC(=O)N2CCC(C(N)=O)CC2)cc1)S(=O)(=O)c1cccs1	-7	6	1	21812*	?	1
COc1nc(N)c(S(=O)(=O)c2ccc(C)cc2)cc1C#N	-1	-9	-1	19122*	1	0
CC(=O)c1ccc(N2CCN(C(C)C(=O)NC3CCCc4ccccc43)CC2)cc1 (configuration not stated)	1	-6	-2	2060	1	11
CNC1(C)[C@H]2CC[C@H](C2)C1(C)C (some centres not stated)	7	.	.	6315	0	-9
O=c1c2c(nc3nc(NCc4ccccc4Cl)[nH]n13)CCC2	.	-9	6	.	.	.
COc1ccc(OC)c(CCNC(=O)CCC(=O)N2CCOc3ccc(C)cc32)c1	-2	-7	-1	5383	0	0
CC(=O)N1CCN(C(=O)CCCNC(=O)c2ccc(Cl)cc2)CC1	1	-16	6	5220	2	12
CCCOc1cccc(OCCSc2nc(C)cc(=O)[nH]2)c1	-2	-9	-2	11191	0	5
COc1ccc(OC)c(/C=C2\NC(=O)NC2=O)c1	131*	0	-1	6990	23	?
Cc1cccc(OCC(=O)NNc2c3ccccc3nc3ccccc23)c1	-3	1	7	21560*	2	0
COc1ccc(NC(=O)CCN2C(=O)c3ccncc3C2=O)cc1OC	-4	10	-1	6398	0	-12
C=CCn1c(Cc2csc(N)n2)nnc1SCC(=O)OCC	0	2	-4	22718*	2	-2
CC1(C)Cc2c(C#N)c(NCCN3CCOCC3)nc(-c3ccccc3)c2CO1	-1	1	-2	4706	0	-2
NC(=O)C1CCN(c2nc(C3CC3)nc3c2nnn3Cc2ccccc2Cl)CC1	-3	5	-3	25043*	?	-5
SMILES	Anthrax LF prot	BJeLR viability	3CLpro inhibitor	Autofluor counter	BoNT A protease	BoNT-F LC inh
CCNc1nc(NC(C)C)nc(NS(=O)(=O)c2ccc(N)cc2)n1	0	-1	2	17274*	-2	-6
Cc1ccc(-c2cc(C(=O)N3N=C(C(F)F)CC3(O)C(F)F)c3ccccc3n2)cc1C (configuration not stated)	-5	-1	3	10021	1	-12
CC(Oc1cccc2ccccc12)C(=O)N/N=C/c1cccnc1 (configuration not stated)	2	-9	1	4465	0	2
COc1ccc(C(=O)NCC(=O)OCC(=O)N2CC(C)CC(C)C2)cc1 (configuration not stated)	3	3	-6	17297*	-20	-389
O=[N+]([O-])c1nn(-c2ccccc2)[n+]([O-])c1N1CCN(c2ccccc2)CC1	5	-2	-4	4168	0	0
COc1ccc(CC/C(=N\O)C2(O)CCCCC2)cc1	-3	5	6	24221*	-2	-7
CC(C)Cn1c(N)c(C(=O)COC(=O)c2ccc([N+](=O)[O-])o2)c(=O)n(C)c1=O	-1	2	5	4455	0	-4
Nc1cc(N)nc(SCC(=O)NCC2CCCO2)n1 (configuration not stated)	-1	4	-7	20538*	?	-1
O=C(O)c1ccc(Cl)c(NC(=O)C2CCCN2S(=O)(=O)c2cccc3nsnc23)c1 (configuration not stated)	-3	7	5	20420*	0	0
O=C(c1ccccc1Br)N1CCN(c2ncccn2)CC1	-6	4	-3	3583	-2	-8
CN1CCCC1CN1CCCC1 (configuration not stated)	-15	.	.	6209	-1	-21
CC(=O)NCCn1c(SCC(=O)c2ccc(Cl)cc2)nc2ccccc2c1=O	0	-4	0	21199*	?	-6
CC(=O)N1CCc2cc(S(=O)(=O)CCC(=O)NCc3ccc(F)cc3)ccc21	-3	-1	2	4318	0	4
O=C(c1ccc2nc3ccc(Cl)cc3c(=O)n2c1)N1CCC2(CC1)OCCO2	1	.	3	19917*	3	2
CS(=O)(=O)N1CCN(C(=O)c2ccc(Br)s2)CC1	-1	-2	1	20324*	1	2
COc1ccccc1Nc1nnc(SCC(=O)N2CCCC2)s1	0	-11	-4	23377*	?	1
CCN(CCCNC(=O)C1CCC(=O)N1Cc1ccccc1Cl)c1cccc(C)c1 (configuration not stated)	-4	-5	1	30276*	-17	-25
